# Data from PubChem BioAssay (Tox21).
# Inconclusive results are not listed. Where a call stands in place of a potency, no number is given. Values without a mark were called inactive. Activity calls are given as the source filed them. Calls follow the shape of the full dose curve.
# Target: Progesterone receptor (Homo sapiens) (UniProt P06401)
# Test: qHTS assay to identify small molecule agonists of the progesterone receptor (PR) signaling pathway (AID 1346784); also: nearly all actives have a fitted effect of over 30% in size
# Settings: PR-UAS-bla HEK293T, beta-lactamase FRET ratio, 16 h; series mostly up to 92.4 µM
# Source text: U.S. Tox21 Program National Center for Advancing Translational Sciences [NCATS] NIH Chemical Genomics Center [NCGC] U.S. Environmental Protection Agency [EPA] National Institutes of Environmental Health Sciences [NIEHS] National Toxicology Program [NTP] U.S. Food and Drug Administration [FDA] […] Endocrine disrupting chemicals (EDCs) and their interactions with steroid hormone receptors like PR causes disruption of normal endocrine function. To identify the compounds that activate PR signaling, a PR-UAS-bla GripTite cell line i.e. PR-UAS-bla HEK 293T (Invitrogen, Carlsbad, CA, USA) containing a beta-lactamase reporter gene under the control of an Upstream Activator Sequence (UAS) was used to screen Tox21 10K compound library.
# Tox21 Assay Protocol Summary: PR-UAS-bla HEK 293T cells were dispensed at 3,000 cells/5 uL of assay medium containing 2% charcoal stripped FBS per well into black wall/clear-bottom 1536-well plates using a Multidrop Combi (ThermoFisher Scientific, Waltham, MA) dispenser. After the assay plates were incubated at a 37C and 5% CO2 for 6hr, 23 nL of compounds dissolved in DMSO, positive controls or DMSO only was transferred to the assay plate by a Pintool station (Kalypsys, San Diego, CA). The plates were incubated at 37C and 5% CO2 for 16hr. Then 1 uL of LiveBLAzer B/G FRET substrate was added using a BioRAPTR FRD (Flying Reagent Dispenser, Aurora Discovery, San Diego, CA). After the plates were incubated at room temperature for 2 hours, fluorescence intensity was measured by an Envision plate reader (PerkinElmer, Shelton, CT).
# Chain of Progesterone receptor (Homo sapiens) (P06401 whole entry, looked up): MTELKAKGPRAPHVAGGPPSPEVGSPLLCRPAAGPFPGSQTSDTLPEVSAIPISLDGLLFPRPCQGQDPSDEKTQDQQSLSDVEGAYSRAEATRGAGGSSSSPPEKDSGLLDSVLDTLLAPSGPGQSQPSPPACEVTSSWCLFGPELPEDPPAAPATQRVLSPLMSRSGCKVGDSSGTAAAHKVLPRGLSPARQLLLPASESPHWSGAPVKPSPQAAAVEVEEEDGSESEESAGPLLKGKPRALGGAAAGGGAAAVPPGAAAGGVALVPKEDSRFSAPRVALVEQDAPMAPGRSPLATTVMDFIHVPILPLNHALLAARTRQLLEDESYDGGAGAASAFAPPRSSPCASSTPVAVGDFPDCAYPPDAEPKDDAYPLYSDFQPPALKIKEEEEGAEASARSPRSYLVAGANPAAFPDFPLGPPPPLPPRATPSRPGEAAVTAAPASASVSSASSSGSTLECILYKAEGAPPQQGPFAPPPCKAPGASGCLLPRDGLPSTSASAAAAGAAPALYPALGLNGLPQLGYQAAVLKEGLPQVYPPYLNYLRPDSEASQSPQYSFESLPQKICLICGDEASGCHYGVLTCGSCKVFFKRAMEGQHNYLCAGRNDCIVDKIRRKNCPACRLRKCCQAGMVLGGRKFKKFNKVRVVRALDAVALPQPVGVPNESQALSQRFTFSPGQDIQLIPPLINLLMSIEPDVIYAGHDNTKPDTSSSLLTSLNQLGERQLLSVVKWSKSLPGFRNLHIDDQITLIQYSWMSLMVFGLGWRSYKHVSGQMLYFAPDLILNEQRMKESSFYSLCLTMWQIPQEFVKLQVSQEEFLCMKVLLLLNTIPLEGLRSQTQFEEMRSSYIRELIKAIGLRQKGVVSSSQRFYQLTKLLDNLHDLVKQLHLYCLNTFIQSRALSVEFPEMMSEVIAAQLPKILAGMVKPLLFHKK
SMILES,Potency,activation
CNCCCCOc1ccccc1Cc1ccccc1,inactive,–
CC1=CC[C@H](C(C)C)C=C1,inactive,–
CCCC(=O)Nc1ccc(O)c(C(C)=O)c1,inactive,–
CCCCNc1ccc(C(=O)OCCOCCOCCOCCOCCOCCOCCOCCOCCOC)cc1,inactive,–
COC(C)(C)CCO,inactive,–
CCCCCCCC#N,inactive,–
O=CC1CC=CCC1 (stereo not given),inactive,–
NS(=O)(=O)c1ccc(N2CCCCS2(=O)=O)cc1,inactive,–
CCN(CC)CCNC(=O)c1cc(Br)c(N)cc1OC,inactive,–
Cc1nn(C)c(Oc2ccccc2)c1/C=N/OCc1ccc(C(=O)OC(C)(C)C)cc1,inactive,–
CC(C)(C)OCC1CO1 (stereo not given),inactive,–
Cc1ncc(CO)c(C=O)c1O,inactive,–
C1CCCNCCC1,inactive,–
CCCCO,inactive,–
O=C1OC(=O)C2C3C=CC(C3)C12 (stereo not given),inactive,–
CCCCCCOC(=O)NC(=N)c1ccc(NCc2nc3cc(C(=O)N(CCC(=O)OCC)c4ccccn4)ccc3n2C)cc1,inactive,–
O=C(c1ccc(F)cc1)C1CCN(CCn2c(=S)[nH]c3ccccc3c2=O)CC1,inactive,–
CCCCCCCCCCCCCCCCCCOS(=O)(=O)O,inactive,–
CCCCCCCN,inactive,–
CN(C)CCN(Cc1ccsc1)c1ccccn1,inactive,–

SMILES,Potency,activation
CCO[Si](CCCCl)(OCC)OCC,inactive,–
Cc1ccccc1S(=O)(=O)O,inactive,–
COCC(C)OC(C)=O (stereo not given),inactive,–
CCOC(=O)c1cccnc1,inactive,–
O=C(O)C(S)C(S)C(=O)O (stereo not given),inactive,–
Nc1ccccc1S(=O)(=O)c1ccccc1,inactive,–
CCOCC(O)COc1ccc(NC(=O)CC[S+](C)C)cc1 (stereo not given),inactive,–
C#C[C@]1(O)CC[C@H]2[C@@H]3CCc4cc(OC5CCCC5)ccc4[C@H]3CC[C@@]21C,inactive,–
CC(CSC(=O)c1ccccc1)C(=O)N1C[C@@H](Sc2ccccc2)C[C@H]1C(=O)O (stereo not given in full),–,-0.419% [at 19 µM]
CC/C=C\CCOC(=O)CC,inactive,–
COCCCN1CCC(NC(=O)c2cc(Cl)c(N)c3c2OCC3)CC1,inactive,–
C#CCN(C)CCCOc1ccc(Cl)cc1Cl,inactive,–
COc1cc2nc(N(C)CCCNC(=O)C3CCCO3)nc(N)c2cc1OC (stereo not given),inactive,–
CCCCC1=NC2(CCCC2)C(=O)N1Cc1ccc(-c2ccccc2-c2nn[nH]n2)cc1,inactive,–
CCN(CC)CCOC(=O)C(Cc1cccc2ccccc12)CC1CCCO1 (stereo not given),inactive,–
O=S(c1cc(Cl)cc(Cl)c1O)c1cc(Cl)cc(Cl)c1O,inactive,–
Brc1c2ccccc2c(Br)c2ccccc12,–,5.54% [at 8.39 µM]
CCOC(=O)C(F)(F)F,inactive,–
COC(=O)c1ccc(I)cc1S(=O)(=O)NC(=O)Nc1nc(C)nc(OC)n1,inactive,–
CCOC(=O)NCCOc1ccc(Oc2ccccc2)cc1,inactive,–
